# Sfp inh – Sfp phosphopantetheinyl transferase inhibition; Q9F4F7; Biochemical Sfp PPTase activity, qHTS; Potency, µM, for inactives: largest response in the series, negative = inhibition, hits mostly inhibitors; hit rate 3.5% among 310,000; AID 1490;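 note: the enzyme is Sfp with the accession as filed and its product quenches rhodamine fluorescence; potency is the fitted concentration of half-maximal effect; 0% = enzyme reaction without inhibitor and -100% = no enzyme wells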
#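 Fluorescence-quenching assay: 15 nM Sfp-PPTase preincubated 15 min at room temperature with compound, then 5 uM rhodamine-CoA and 12.5 uM BHQ-2-labelled YbbR peptide added. Fluorescence (ex 525/em 598 nm) read at start and after 30 min; difference gives rate.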
# Tau ThT inhib – blocks human tau fibril formation measured by thioflavin T. P10636. recombinant tau K18 P301L, heparin-induced fibrillization, ThT fluorescence. Potency, µM (highest dose often 57.4 µM), for the others: top-dose activity, negative = inhibition, usual class: inhibitors. hit rate 2.1% among 270,000. AID 1460; note: potency is the fitted concentration of half-maximal effect; nearly all actives have a fitted effect of over 55% in size
# Target sequence (P10636 561-689 P618L limits assumed): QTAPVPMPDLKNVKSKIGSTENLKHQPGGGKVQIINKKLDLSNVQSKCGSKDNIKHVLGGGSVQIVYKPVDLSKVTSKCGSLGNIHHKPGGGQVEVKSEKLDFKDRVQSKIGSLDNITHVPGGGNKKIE
#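 Tau K18 P301L fragment (15 uM unlabeled plus 0.24 uM Alexa 594-labeled) in 100 mM sodium acetate pH 7 with compound, fibrillization induced by 20 uM heparin for 6 hr at 37 C. Thioflavin T (30 uM) added, fluorescence read after 1 hr (ex 450, em 510 nm).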
# KDM4E inh – inhibitors of human JMJD2E histone demethylase; B2RXH2; JMJD2E catalytic domain, FDH-coupled NADH fluorescence (FDH is formaldehyde dehydrogenase); Potency, µM (doses to about 57.1 µM), for the others: at the top dose activity change, negative = inhibition, most hits filed as inhibitors; hit rate 1.6% among 230,000; AID 2147; active = well fitted inhibition curve with a large enough effect, not every such curve was filed as active; inconclusive = small, poorly fitted or top-dose-only effect, or another doubt; inactive = no such curve, though single readings can be large or run the other way;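 note: potency is the fitted concentration of half-maximal effect; 0% = wells with enzyme and -100% = buffer wells without enzyme; nearly all actives have a fitted effect of over 50% in size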
# Target sequence (B2RXH2 1-337 limits assumed): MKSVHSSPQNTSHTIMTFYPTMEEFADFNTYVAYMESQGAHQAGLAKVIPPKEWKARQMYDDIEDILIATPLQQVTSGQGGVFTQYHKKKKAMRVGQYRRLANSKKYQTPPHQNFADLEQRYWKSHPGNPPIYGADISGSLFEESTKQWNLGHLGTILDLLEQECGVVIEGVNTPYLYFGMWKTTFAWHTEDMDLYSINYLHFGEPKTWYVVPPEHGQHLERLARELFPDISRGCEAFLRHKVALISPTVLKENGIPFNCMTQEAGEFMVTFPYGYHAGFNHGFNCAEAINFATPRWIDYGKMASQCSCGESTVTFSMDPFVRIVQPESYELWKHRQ
# Tau FP inhib – tau fibrillization inhibition (FP); P10636; K18 P301L tau heparin fibrillization, Alexa594 FP, 6 h; Potency, µM (doses to about 57.7 µM), for the others: at the highest dose activity, negative = inhibition, hits mostly inhibitors; hit rate 0.39% among 280,000; AID 1468; note: potency is the fitted concentration of half-maximal effect; nearly all actives have a fitted effect of over 55% in size
#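 Recombinant K18 P301L […], labeled with Alexa 594 at 0.24 uM over 15 uM unlabeled; heparin inducer 20 uM final; 37 C, 6 hr; FP endpoint.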
# Tau fluor counter – counter-screen for tau fibril formation inhibitors; AID 1463; hit rate 0.93% among 280,000; Potency, µM (series often up to 57.7 µM), without a hit: top-dose activity change, negative = decrease; tau K18 P301L Alexa594 fluorescence, heparin fibrillization; note: potency is the fitted concentration of half-maximal effect; nearly all actives have a fitted effect of over 55% in size
#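 Human tau K18 P301L (15 uM unlabeled, 0.24 uM Alexa 594-labeled) in 100 mM sodium acetate pH 7 with 20 uM heparin, 6 hr at 37 C. ThT 30 uM added, 1 hr ambient; Alexa 594 FP and total fluorescence read at 555/632 nm.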
# FBPA coupling cs – counter-screen for Giardia aldolase inhibitors: coupling enzyme system; coupling enzyme system counterscreen, AmpLite Red fluorescence; activity change, negative = inhibition, % at 58.2 µM, hits read low; hit rate 0.67% among 290,000; AID 2472; in the data active = activity change below about -30%
#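 Compounds tested against the coupling enzymes alone at 57.5 uM final; readout was AmpLite Red fluorescence (525/598 nm) after 20 min at RT.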
# * marks the source's active call; other numbers are inactive results; ? = inconclusive; . = no result shown; ! = a repeat was not active; [ ] = remark or other dose. In the library only some 5.3% were active in any assay of this set; here they are far more common. Unless noted, calls come from the whole dose curve; as a rule, active = well fitted curve in the direction sought with a large enough effect; inconclusive = small, poorly fitted or top-dose-only effect, or another doubt; inactive = no such curve, though single readings can be large; an effect the other way counts as inactive or inconclusive. Unless noted, % is set by controls: 0 for no effect and ±100 for the full control effect.
SMILES,Sfp inh,Tau ThT inhib,KDM4E inh,Tau FP inhib,Tau fluor counter,FBPA coupling cs
CCC(C)n1c(O)c(/C=N/Nc2ccccc2)c(=O)[nH]c1=S (stereo not given),45µM*,18µM*,-3%,-8%,?,0
CCOc1ccccc1N=C1SCCCN1C,-12%,5%,-12%,-4%,3%,1
Nc1ccccc1C(=O)OCC(=O)N1CCc2ccccc21,21%,?,?,9%,-14%,0
COc1ccc2c(c1)NP(=S)(Oc1ccccc1)N2 (stereo not given),32µM*,8.9µM*,?,?,?,-4
CN[C@@H](Cc1c[nH]c2ccccc12)C(=O)O,-5%,-7%,?,2%,-9%,-1
O=C1NC(=O)N(CC2CCCO2)C(=O)/C1=C/c1cccs1 (stereo not given),79µM*,-16%,-26%,3%,-5%,4
CN1C(=O)[C@]23CC4=CC=C[C@H](O)[C@H]4N2C(=O)[C@@]1(CO)SS3,2.5µM*,.,.,.,.,-8
COP(=S)(OC)SCN1C(=O)c2ccccc2C1=O,35µM*,35µM*,-9%,?,-19%,3
O=c1c(O)c(-c2ccc(O)c(O)c2)oc2cc(O)cc(O)c12,56µM*!,13µM*,14µM*,?,10µM*[quencher],-1
COc1cc(CC(=O)OCC2=C[C@H]3[C@@H]4C(C)(C)[C@]4(OC(C)=O)[C@H](OC(=O)Cc4ccccc4)[C@@H](C)[C@]3(O)[C@@H]3C=C(C)C(=O)[C@@]3(O)C2)ccc1O,-2%,?,.,?,?,-5
O=C1NC(=O)N(Cc2ccccc2)C(=O)/C1=C\N1CCCc2ccccc21,?,0%,1%,10%,4%,-7
CCOc1cccc(CC(=O)NCc2ccc3c(c2)CCN3C(=O)c2cccc(C)c2)c1OCC,.,?,.,-3%,-13%,.
O=C1NC(=O)N(c2ccc(F)cc2)C(=O)/C1=C/c1ccsc1,?,?,-1%,2%,1%,0
O=C(O)[C@@H]1CSC(c2cccnc2)N1 (stereo not given in full),40µM*,-20%,?,-2%,-3%,-1
CCNC(=S)NCCC1=c2ccccc2=N/C1=C\c1c(O)n(C)c(=O)n(C)c1=O,16µM*,?,-3%,-3%,-28%,-9
NC(=NCCc1ccc(I)cc1)SCCCc1cnc[nH]1,8%,-2%,9%,-3%,-5%,5
C=CCn1c(O)c(C(CC)=Nc2ccc(N(C)C)cc2)c(=O)[nH]c1=O,50µM*,?,?,?,?,-20
CSCC[C@H](NC(=O)[C@H](CC(C)C)NC(=O)[C@@H](Cc1cnc[nH]1)NC(=O)[C@H](Cc1ccccc1)NC(=O)[C@@H](Cc1ccccc1)NC(=O)[C@@H](N)Cc1ccc(O)cc1)C(N)=O,10%,.,.,.,.,-1
CCCC[C@@H](C)[C@@H](OC(=O)C[C@@H](CC(=O)O)C(=O)O)[C@H](C[C@@H](C)C[C@H](O)CCCC[C@@H](O)C[C@H](O)[C@H](C)N)OC(=O)C[C@H](CC(=O)O)C(=O)O,33%,-13%,.,-9%,-8%,.
Cc1ccccc1-n1c(O)c(C=Nc2ccc(N(C)C)cc2)c(=O)[nH]c1=O,-29%,28µM*,-30%,?,?,-3
CCOc1cc(C=C2C(=O)NC(=O)NC2=O)cc([N+](=O)[O-])c1O,35µM*,?,8%,?,-4%,-12
CNS(=O)(=O)c1ccc(-c2ccc(C=C3C(=O)NC(=O)NC3=O)o2)cc1,35µM*,.,.,.,.,0
CN1C(=O)C(=Cc2ccc(N3CCOCC3)o2)C(=O)N(C)C1=O,?,-6%,-5%,2%,-9%,-11
CCOC(=O)N(c1ccccc1)P1(=S)OCC(C)O1 (stereo not given),8%,-3%,3%,-4%,-1%,2
COc1ccc2oc(=O)c(C(=O)NCCc3c(C)[nH]c4ccc(F)cc34)cc2c1,.,?,.,?,7.9µM*[quencher],.
SMILES,Sfp inh,Tau ThT inhib,KDM4E inh,Tau FP inhib,Tau fluor counter,FBPA coupling cs
O=C(CSC1c2ccccc2-c2ccccc21)N/N=C/c1ccc(C(=O)O)cc1,18%,-12%,-2%,5%,-4%,4
CCN(CC)/[N+]([O-])=N/O,-8%,1%,-10%,-2%,2%,3
Cc1ccc2[nH]c(C)c(CCNC(=O)c3cc4cc([N+](=O)[O-])ccc4oc3=O)c2c1,-7%,?,6%,13%,?,1
CC(C)=CCCC1(C)C=Cc2c(O)c3c(c(CC=C(C)C)c2O1)OC12C(CC4CC1C(C)(C)OC2(C/C=C(/C)C(=O)O)C4O)C3=O (stereo not given),-15%,?,?,-3%,-17%,0
O=C(O)CCn1cc(C=C2C(=O)NC(=S)NC2=O)c(-c2cccc(Cl)c2)n1,22µM*,?,?,5%,-6%,7
CC[N+](C)(CC)CCCCOc1ccc2c(c1)C(=O)c1cc(OCCCC[N+](C)(CC)CC)ccc1-2,14µM*,?,-18%,-6%,-11%,-1
COc1ccc(Nc2cc(C)c3cc(NC(=O)c4ccccc4Cl)ccc3n2)cc1,.,4µM*,.,?,8.9µM*[quencher],.
CNCC(N)C(=O)O (stereo not given),?,.,.,.,.,0
Cc1cc(C)cc(N2C(=O)NC(=O)/C(=C\C=C\c3ccco3)C2=O)c1,45µM*,13µM*,-14%,?,-18%,5
O=C1NC(=O)N(c2ccc3c(c2)OCO3)C(=O)/C1=C\c1ccc(N2CCCCC2)o1,-6%,?,-23%,3%,-4%,1
CN1C(=O)C(Cc2c[nH]c3ccccc23)C(=O)N(C)C1=O,40µM*,22µM*,?,?,-28%,-15
C[n+]1c(-c2ccccc2)c2cc(N)ccc2c2ccc(N)cc21,-6%,.,.,.,.,-39*
CCC(C)n1c(=O)[nH]c(C)c(Br)c1=O (stereo not given),12%,.,.,.,.,0
CCOC(=O)c1c(/N=C/C2C(=O)NC(=S)NC2=O)sc2c1CCC2,13µM*,?,?,-2%,-16%,-1
Cn1cccc1/C=C1/C(=O)NC(=S)N(Cc2ccc(F)cc2)C1=O,?,.,-8%,35µM*,11µM*[quencher],-4
CCCCC/C=C\C/C=C\C/C=C\CCCCC(=O)NCCc1ccc(O)c(O)c1,11%,11%,3%,-2%,2%,3
NC(=O)O,12%,.,.,.,.,1
CN1[C@@H]2CC[C@H]1CC(O[C@@H](c1ccccc1)c1ccc(Cl)cc1)C2 (stereo not given in full),?,?,-23%,-4%,-1%,-7
